Results taken from PubChem BioAssay (NCATS).
Records with an inconclusive call do not appear. Calls of active or inactive are those of the source. Unless noted, calls follow the shape of the dose curve; as a rule, active = well fitted curve in the direction sought with a large enough effect; inconclusive = small, poorly fitted or top-dose-only effect, or another doubt; inactive = no such curve, though single readings can be large; an effect the other way counts as inactive or inconclusive.

What was measured:
[1] = AP1 Signaling Pathway (AID 357; active = well fitted curve in either direction with a large enough effect, not every such curve was filed as active;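 also: ME-180 reporter cells stimulated with EGF at its EC50 level; % is scaled to controls: 0 for no effect and ±100 for the full control effect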); details: ME-180 AP-1-bla reporter, EGF-induced, beta-lactamase ratio, 5 h; at 7.69 µM (top of the series) unless noted
How it was run: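 Beta-lactamase reporter under AP-1 response element, ME-180 background. Stimulus: EC50 EGF. Compound exposure 5 h, 37 °C. Detection: CCF4, 2.5 h RT, 460/530 nm. Values: AC50 from titration.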

[2] = Stat Signaling Pathway (AID 446; active = well fitted curve in either direction with a large enough effect, not every such curve was filed as active;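 also: ME-180 cervical cancer cells given 40 pM IL-6 alongside compound; SIE-controlled beta-lactamase reporter measured as 460/530 nm FRET emission ratio; % is scaled to controls: 0 for no effect and ±100 for the full control effect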); details: ME-180 SIE beta-lactamase reporter, IL-6 stimulated, 5 h; at 7.69 µM (top of the series) unless noted
How it was run: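 ME-180 SIE-bla cells; overnight plating; cpd + IL-6 40 pM, 5 h, 37 C; LiveBLAzer 2.5 h RT; 460/530 nm emission ratio. Normalized to 300 pM IL-6 and 125 nM JAK inhibitor controls.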

[3] = target: Glucocorticoid receptor (Homo sapiens) (UniProt P04150); test: GR-EFC Redistribution (AID 451; calls by dose curve; also: potency is read from the fitted curve at half-maximal effect); details: CHO-K1 GR-EFC translocation, beta-gal luminescence, 2 h
How it was run: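 Translocation of GR-ED fusion to nuclear EA restores b-gal, read by luminescence after 1 h room-temperature detection. Engineered CHO-K1 biosensor cells, 1,000/well, exposed 2 h at 37 C to titrations up to 46 uM final.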

[4] = target: Mitogen-activated protein kinase 10 (Mus musculus) (UniProt Q61831); test: JNK3 AlphaScreen Assay (AID 530; active = well fitted curve in either direction with a large enough effect, not every such curve was filed as active;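 also: kinase came from lysate of stimulated human HepG2 cells; signal reports phosphorylation of biotinylated GST-cJun 1-79 at Ser73 with 10 µM ATP; % is scaled to controls: 0 for no effect and ±100 for the full control effect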)
How it was run: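 Room-temperature AlphaScreen kinase assay; pre-activated HepG2 lysate as JNK3 source, biotin-GST-cJun(1-79) substrate, 10 uM ATP, compound 15 min preincubation.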

[5] = target: 3',5'-cyclic-AMP phosphodiesterase 4B (Homo sapiens) (UniProt Q07343); test: qHTS Assay for Inhibitors of PDE-IV (AID 607; active = well fitted activation curve with a large enough effect in the main read-out, with a control signal flat, not every such curve was filed as active; also: % of control where 0% means no effect)
Sequence of 3',5'-cyclic-AMP phosphodiesterase 4B (Homo sapiens) (Q07343 whole entry, looked up): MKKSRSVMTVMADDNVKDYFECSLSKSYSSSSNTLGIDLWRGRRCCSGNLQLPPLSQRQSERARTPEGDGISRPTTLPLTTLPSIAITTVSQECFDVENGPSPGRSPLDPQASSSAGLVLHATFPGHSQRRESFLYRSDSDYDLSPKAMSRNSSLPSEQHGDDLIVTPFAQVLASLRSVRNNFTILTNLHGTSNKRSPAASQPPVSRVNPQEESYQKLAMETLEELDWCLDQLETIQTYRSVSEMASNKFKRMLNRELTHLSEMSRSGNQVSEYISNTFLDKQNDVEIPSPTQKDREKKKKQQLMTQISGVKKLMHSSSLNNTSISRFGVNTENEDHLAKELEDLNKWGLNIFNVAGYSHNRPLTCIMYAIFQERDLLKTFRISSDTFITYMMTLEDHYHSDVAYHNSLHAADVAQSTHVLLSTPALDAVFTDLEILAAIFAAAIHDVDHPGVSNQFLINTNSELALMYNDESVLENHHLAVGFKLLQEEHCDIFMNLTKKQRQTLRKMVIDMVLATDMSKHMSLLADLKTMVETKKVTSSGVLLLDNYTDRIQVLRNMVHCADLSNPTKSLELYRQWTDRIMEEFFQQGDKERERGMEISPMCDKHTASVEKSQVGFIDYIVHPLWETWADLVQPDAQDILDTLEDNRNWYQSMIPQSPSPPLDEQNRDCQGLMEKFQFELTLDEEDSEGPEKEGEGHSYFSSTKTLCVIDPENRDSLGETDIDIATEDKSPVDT
How it was run: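 ACTOne HEK293 cells carry a modified cAMP-gated CNG channel and express endogenous PDE4; plated 1000 cells/well, compounds up to 22.9 uM final. Membrane-potential dye fluorescence (ex 535/em 590) was read; parental cells received 10 uM forskolin + 100 uM RO 20-1724.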

[6] = qHTS Assay for Lipid Storage Modulators (AID 1519; calls by dose curve); details: Drosophila S3 cells, BODIPY lipid droplet/cell ratio, laser cytometry, cells loaded with oleic acid; for activity change, negative = inhibition: at 57.5 µM (top of the series)
How it was run: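 Cells seeded at 5,000 per well were treated with compounds over a concentration series and loaded with oleic acid (400 uM, as added). Lipid droplet fluorescence (488 nm excitation, 500-530 nm channel) was read by laser-scanning cytometry and normalized to 20 uM Triacsin C.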

[7] = Primary qHTS for small molecule stabilizers of the endoplasmic reticulum resident proteome: Secreted ER Calcium Modulated Protein (SERCaMP) assay (AID 1508630); also: % is scaled to controls: 0 for no effect and ±100 for the full control effect
How it was run: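 GLuc-SERCaMP-expressing SH-SY5Y cells, pretreated 16 h with compound, are challenged with thapsigargin to empty ER calcium stores; after 4 h, coelenterazine is added directly to the medium and luminescence is imaged.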

[8] = NFAT Signaling Pathway (AID 444; active = well fitted curve in either direction with a large enough effect, not every such curve was filed as active); details: Jurkat NFAT-bla M1, carbachol, beta-lactamase ratio, 5 h; at 7.69 µM (top of the series) unless noted
How it was run: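 Read-out: CCF4 FRET ratio (460 nm/530 nm) after 1 h RT dye loading, used for %activity and AC50 from titration series. Cells: Jurkat NFAT-β-lactamase/M1 line, treated with compound plus 1 uM carbachol for 5 h, 37 °C.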

[9] = target: Cytochrome P450 1A2 (Homo sapiens) (UniProt P05177); test: p450-cyp1a2 (AID 410; calls by dose curve; also: potency is read from the fitted curve at half-maximal effect;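 as to activity change, negative = inhibition: -100% = full effect of reference inhibitor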)
Sequence of Cytochrome P450 1A2 (Homo sapiens) (P05177 whole entry, looked up): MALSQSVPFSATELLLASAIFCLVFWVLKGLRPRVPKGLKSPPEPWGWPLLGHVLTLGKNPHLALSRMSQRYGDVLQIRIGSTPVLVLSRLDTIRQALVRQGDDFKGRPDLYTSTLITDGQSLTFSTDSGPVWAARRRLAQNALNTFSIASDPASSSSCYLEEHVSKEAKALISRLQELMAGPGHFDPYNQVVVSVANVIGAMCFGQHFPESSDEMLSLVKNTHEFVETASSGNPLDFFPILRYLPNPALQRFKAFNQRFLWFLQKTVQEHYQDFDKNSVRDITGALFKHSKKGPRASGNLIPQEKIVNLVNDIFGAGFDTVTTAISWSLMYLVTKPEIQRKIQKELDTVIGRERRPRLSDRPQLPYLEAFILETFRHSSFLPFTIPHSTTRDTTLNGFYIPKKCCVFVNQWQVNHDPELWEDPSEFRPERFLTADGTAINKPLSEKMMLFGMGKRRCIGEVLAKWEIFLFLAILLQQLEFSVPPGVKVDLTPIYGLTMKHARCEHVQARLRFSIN
How it was run: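 Human CYP1A2 (20nM) demethylated Luciferin-ME at its Km (100uM) in 100mM KPO4. After 10 min compound preincubation, NADPH regeneration ran the reaction 60 min at room temperature. Luciferin was read by luminescence, normalized to 57 uM furafylline.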

[10] = target: Glucocorticoid receptor (Homo sapiens) (UniProt P04150); test: GR-GFP Redistribution (AID 450;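 active = compounds whose dose series gives a full or clear partial fitted curve of increased nuclear translocation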; also: potency is read from the fitted curve at half-maximal effect); details: U2OS GR-GFP nuclear translocation, laser cytometry, 2 h
[11] = target: Cytochrome P450 3A4 (Homo sapiens) (UniProt P08684); test: qHTS Assay for Activators of Cytochrome P450 3A4 (AID 885); also: nearly all actives have a fitted effect of over 65% in size
Sequence of Cytochrome P450 3A4 (Homo sapiens) (P08684 whole entry, looked up): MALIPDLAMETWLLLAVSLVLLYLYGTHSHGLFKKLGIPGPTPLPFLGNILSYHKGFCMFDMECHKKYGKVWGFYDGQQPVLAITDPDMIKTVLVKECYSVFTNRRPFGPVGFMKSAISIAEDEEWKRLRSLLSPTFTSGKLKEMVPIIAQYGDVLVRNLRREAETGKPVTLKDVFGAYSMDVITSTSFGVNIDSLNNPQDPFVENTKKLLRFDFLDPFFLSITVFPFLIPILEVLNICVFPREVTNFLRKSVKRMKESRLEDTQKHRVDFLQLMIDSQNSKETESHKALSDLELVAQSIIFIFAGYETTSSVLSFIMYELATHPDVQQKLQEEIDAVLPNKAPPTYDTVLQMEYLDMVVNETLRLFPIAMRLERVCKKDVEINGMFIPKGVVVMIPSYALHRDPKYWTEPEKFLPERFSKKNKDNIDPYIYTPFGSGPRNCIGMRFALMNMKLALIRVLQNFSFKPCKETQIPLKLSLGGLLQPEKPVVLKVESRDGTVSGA
How it was run: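 20nM CYP3A4 + 25uM Luciferin-PPXE (=KM), 200mM KPO4; cpd 10 min RT; NADPH regen, 60 min RT; stop w/ detection buffer, 20 min; luminescence. Normalized to 57 uM ketoconazole.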

[12] = target: Ubiquitin carboxyl-terminal hydrolase 1 (Homo sapiens) (UniProt O94782); test: Inhibitors of USP1/UAF1: Pilot qHTS (AID 504865); also: nearly all actives have a fitted effect of over 35% in size; also: potency is read from the fitted curve at half-maximal effect
How it was run: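 Enzyme-free wells gave the negative control, while test wells held 1nM USP1/UAF1 preincubated with compound for 15 min at room temperature. Ub-Rho at 150nM final started the reaction, and fluorescence at 480/540 nm was recorded kinetically.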

[13] = target: Lysosomal acid glucosylceramidase (Homo sapiens) (UniProt P04062); test: Glucocerebrosidase-p2 (AID 348; in the data active = potency below about 10 µM; also: potency is read from the fitted curve at half-maximal effect); details: purified GBA, blue fluorogenic substrate, 40 min
Sequence of Lysosomal acid glucosylceramidase (Homo sapiens) (P04062 whole entry, looked up): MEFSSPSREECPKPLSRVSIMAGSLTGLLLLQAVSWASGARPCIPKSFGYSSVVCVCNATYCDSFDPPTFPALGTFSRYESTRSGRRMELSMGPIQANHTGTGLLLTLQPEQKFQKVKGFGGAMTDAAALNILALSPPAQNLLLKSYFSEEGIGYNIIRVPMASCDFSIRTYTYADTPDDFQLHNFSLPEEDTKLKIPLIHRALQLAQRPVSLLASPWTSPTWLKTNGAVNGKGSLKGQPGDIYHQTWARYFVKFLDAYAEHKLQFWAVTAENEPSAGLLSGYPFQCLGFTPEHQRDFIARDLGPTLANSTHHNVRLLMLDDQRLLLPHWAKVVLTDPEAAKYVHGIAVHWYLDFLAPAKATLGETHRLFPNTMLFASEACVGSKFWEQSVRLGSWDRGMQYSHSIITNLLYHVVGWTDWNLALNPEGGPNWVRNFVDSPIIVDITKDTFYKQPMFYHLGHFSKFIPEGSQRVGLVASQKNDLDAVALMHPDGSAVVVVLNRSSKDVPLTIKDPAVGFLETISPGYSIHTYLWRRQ
How it was run: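 Compounds titrated from 0.6 nM upwards against 0.2 nM enzyme in pH 5.9 citric acid/KH2PO4, taurocholate, tween-20; blue fluorogenic substrate 80 uM, 40 min room temperature, stopped and read Ex 365/Em 440 for AC50.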

[14] = target: Rap guanine nucleotide exchange factor 3 (Homo sapiens) (UniProt O95398); test: Confirmatory qHTS for antagonist of cAMP-regulated guanine nucleotide exchange factor 3 (EPAC1) (AID 1645880);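 also: plate controls were DMSO only for no effect and full effect of the ATA control for full effect; nearly all actives have a fitted effect of over 55% in size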
Sequence of Rap guanine nucleotide exchange factor 3 (Homo sapiens) (O95398 whole entry, looked up): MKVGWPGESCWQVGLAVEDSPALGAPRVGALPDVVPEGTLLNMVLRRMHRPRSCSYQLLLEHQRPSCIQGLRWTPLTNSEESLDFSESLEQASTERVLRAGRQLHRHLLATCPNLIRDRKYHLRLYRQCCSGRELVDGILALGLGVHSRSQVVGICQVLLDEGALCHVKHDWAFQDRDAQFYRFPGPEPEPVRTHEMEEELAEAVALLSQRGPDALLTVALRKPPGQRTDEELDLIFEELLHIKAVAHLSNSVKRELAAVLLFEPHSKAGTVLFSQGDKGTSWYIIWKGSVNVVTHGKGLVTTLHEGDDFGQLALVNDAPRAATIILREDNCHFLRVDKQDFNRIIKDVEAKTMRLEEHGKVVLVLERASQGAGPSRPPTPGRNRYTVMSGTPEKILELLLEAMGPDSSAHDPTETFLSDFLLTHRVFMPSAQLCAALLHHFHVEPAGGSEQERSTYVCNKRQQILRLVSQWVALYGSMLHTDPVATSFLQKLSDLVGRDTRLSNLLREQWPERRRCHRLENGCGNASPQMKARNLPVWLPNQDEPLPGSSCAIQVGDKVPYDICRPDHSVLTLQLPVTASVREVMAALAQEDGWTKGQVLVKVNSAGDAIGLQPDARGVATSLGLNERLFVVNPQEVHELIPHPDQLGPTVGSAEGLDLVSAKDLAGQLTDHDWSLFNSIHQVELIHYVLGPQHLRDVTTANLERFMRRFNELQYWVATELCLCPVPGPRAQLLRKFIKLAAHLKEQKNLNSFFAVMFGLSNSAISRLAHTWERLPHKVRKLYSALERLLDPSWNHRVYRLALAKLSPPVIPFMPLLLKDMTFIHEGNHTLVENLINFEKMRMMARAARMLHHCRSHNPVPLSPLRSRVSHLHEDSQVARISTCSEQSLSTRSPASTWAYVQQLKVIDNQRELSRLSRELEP
How it was run: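 Nucleotide exchange uses 100 nM EPAC1, 250 nM RAP1B-BODIPY-GDP and 50 uM GDP, with compounds in a concentration-titration series. After 5 min at room temperature, fluorescence (480 nm ex/540 nm em) is read every 5 min for 30 min. Data are normalized to control ATA and DMSO.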

[15] = target: Rap guanine nucleotide exchange factor 3 (Homo sapiens) (UniProt O95398); test: Confirmatory qHTS for agonist of cAMP-regulated guanine nucleotide exchange factor 3 (EPAC1) (AID 1645881);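 also: EPAC1 catalysed release of BODIPY-GDP from Rap1B seen as fluorescence loss; 100% = effect of cAMP agonist control; nearly all actives have a fitted effect of over 75% in size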
[16] = target: Rap guanine nucleotide exchange factor 4 (Homo sapiens) (UniProt Q8WZA2); test: Confirmatory qHTS for agonist of cAMP-regulated guanine nucleotide exchange factor 4 (EPAC2) (AID 1645884);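 also: nucleotide exchange releases bodipy-GDP from Rap1 and this lowers its fluorescence; % is scaled to controls: 0 for no effect and ±100 for the full control effect; nearly all actives have a fitted effect of over 65% in size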
Sequence of Rap guanine nucleotide exchange factor 4 (Homo sapiens) (Q8WZA2 whole entry, looked up): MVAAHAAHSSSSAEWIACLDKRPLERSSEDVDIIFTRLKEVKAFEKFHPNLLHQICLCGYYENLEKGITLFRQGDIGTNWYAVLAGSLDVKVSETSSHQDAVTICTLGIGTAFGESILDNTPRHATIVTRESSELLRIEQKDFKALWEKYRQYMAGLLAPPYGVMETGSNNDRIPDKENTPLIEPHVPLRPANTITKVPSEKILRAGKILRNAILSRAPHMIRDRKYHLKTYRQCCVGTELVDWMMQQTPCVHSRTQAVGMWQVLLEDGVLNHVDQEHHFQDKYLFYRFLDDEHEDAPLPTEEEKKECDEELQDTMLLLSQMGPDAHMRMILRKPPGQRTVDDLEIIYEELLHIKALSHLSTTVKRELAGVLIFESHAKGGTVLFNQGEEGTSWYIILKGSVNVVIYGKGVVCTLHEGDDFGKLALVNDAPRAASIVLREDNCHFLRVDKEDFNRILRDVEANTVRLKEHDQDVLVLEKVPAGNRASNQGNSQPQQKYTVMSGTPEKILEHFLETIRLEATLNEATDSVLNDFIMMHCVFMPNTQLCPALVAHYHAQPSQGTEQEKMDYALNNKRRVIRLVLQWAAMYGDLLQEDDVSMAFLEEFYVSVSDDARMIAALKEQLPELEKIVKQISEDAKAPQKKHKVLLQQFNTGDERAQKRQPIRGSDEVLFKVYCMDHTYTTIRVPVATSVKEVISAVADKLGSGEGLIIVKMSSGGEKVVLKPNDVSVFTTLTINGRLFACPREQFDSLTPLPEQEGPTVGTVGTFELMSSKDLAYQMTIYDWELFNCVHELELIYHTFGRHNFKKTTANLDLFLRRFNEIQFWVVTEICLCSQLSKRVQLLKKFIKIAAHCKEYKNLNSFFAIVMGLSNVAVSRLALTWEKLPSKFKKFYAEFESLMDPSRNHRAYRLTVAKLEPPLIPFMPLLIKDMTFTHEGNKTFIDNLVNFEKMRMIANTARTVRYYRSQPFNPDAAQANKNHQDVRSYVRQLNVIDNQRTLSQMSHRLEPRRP

[17] = target: Rap guanine nucleotide exchange factor 4 (Homo sapiens) (UniProt Q8WZA2); test: Confirmatory qHTS for antagonist of cAMP-regulated guanine nucleotide exchange factor 4 (EPAC2) (AID 1645885); also: % is scaled to controls: 0 for no effect and ±100 for the full control effect; nearly all actives have a fitted effect of over 25% in size
[18] = target: Dual specificity protein kinase CLK4 (Homo sapiens) (UniProt Q9HAZ1); test: qHTS Assay for Inhibitors of CDC-like Kinase 4 (Kinase-Glo Assay) (AID 1770); also: % is scaled to controls: 0 for no effect and ±100 for the full control effect; nearly all actives have a fitted effect of over 65% in size
Sequence of Dual specificity protein kinase CLK4 (Homo sapiens) (Q9HAZ1 whole entry, looked up): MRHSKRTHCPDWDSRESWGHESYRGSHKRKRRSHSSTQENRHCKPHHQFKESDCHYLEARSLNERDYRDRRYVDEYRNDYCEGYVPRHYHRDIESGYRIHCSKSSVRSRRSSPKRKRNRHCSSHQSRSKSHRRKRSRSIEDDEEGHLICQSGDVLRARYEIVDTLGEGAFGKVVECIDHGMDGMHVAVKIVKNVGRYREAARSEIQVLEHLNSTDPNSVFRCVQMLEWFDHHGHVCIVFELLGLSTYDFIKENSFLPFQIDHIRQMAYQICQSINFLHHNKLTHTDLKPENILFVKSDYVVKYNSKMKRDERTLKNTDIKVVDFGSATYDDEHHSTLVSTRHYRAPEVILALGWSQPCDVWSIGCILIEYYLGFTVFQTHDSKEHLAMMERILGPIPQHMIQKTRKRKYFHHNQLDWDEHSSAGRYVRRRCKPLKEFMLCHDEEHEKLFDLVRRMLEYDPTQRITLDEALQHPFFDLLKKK
How it was run: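 Clk4 25 nM, RS peptide 100 uM, ATP 1 uM, pH 7.5 Tris, 10 mM MgCl2, 2.5 mM DTT; 4.5 h RT; ATP depletion read by Kinase-Glo luminescence.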

[19] = target: Dual specificity protein kinase CLK4 (Homo sapiens) (UniProt Q9HAZ1); test: qHTS Assay for Inhibitors of CDC-like Kinase 4 (ADP-Glo Assay) (AID 1771); also: % is scaled to controls: 0 for no effect and ±100 for the full control effect; nearly all actives have a fitted effect of over 70% in size
How it was run: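 Clk4 (25 nM) was incubated 1 hr at room temperature with 100 uM RS repeat peptide and 1 uM ATP in buffer with 2 mM MgCl2, 0.5 mM EGTA, 2.5 mM DTT. ADP formed was quantified by ADP-Glo luminescence.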

[20] = target: Dual specificity protein kinase CLK4 (Homo sapiens) (UniProt Q9HAZ1); test: qHTS Assay for Inhibitors of CDC-like Kinase 4 (ADP-FP Assay) (AID 1795);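 also: recombinant human CLK4 phosphorylating RS repeat peptide at 1 µM ATP; % is scaled to controls: 0 for no effect and ±100 for the full control effect; nearly all actives have a fitted effect of over 60% in size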
How it was run: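 Kinase activity was followed as ADP output, converted from fluorescence polarization with a calibration curve. Reactions ran one hour at low ATP (1 uM) with RS peptide substrate.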

[21] = measured here: cell count channel max response
[22] = measured here: lipid channel max response

O=C(c1ccncc1)N1CCC2(CC1)CCN(c1ccncc1)CC2
-7.91%: max response [6, 22]
inactive: activity change, negative = inhibition [1] -16.4% | activity, negative = inhibition [2] 5.08% | Potency [3] > 46 µM | Potency [4] | Potency [5] | activity change, negative = inhibition [6] 1.78% | outcome [7]
-11.6%: max response [6, 21]

COCC(=O)N1CCC2(CC1)CN(c1cccc(-c3ccccc3)c1)C2
-3.81%: max response [6, 21]
0.928%: max response [6, 22]
inactive: activity change, negative = inhibition [1] -29.8% | activity change, negative = inhibition [8] 19.3% | Potency [3] > 46 µM | Potency [4] | Potency [5] | activity change, negative = inhibition [6] 3.02% | outcome [7]

Cc1cccc(CNc2ncnc3ccc(-c4c(C)noc4C)cc23)c1
-10.6%: max response [6, 22]
inactive: activity change, negative = inhibition [1] 14.8% | Potency [10] > 46 µM | Potency [3] > 46 µM | Potency [4] | Potency [11] | activity change, negative = inhibition [6] -3.45% | outcome [7]
-9.91%: max response [6, 21]
active: Potency [9] 5.01 µM

O=C(c1cnccn1)N1CCC2(CCN(Cc3ccccc3)CC2)CC1
14.3%: max response [6, 22]
7.12%: max response [6, 21]
inactive: activity change, negative = inhibition [1] 12.5% | activity, negative = inhibition [2] -1.26% | Potency [3] > 46 µM | Potency [4] | Potency [5] | activity change, negative = inhibition [6] 2.37% | outcome [7]

Cc1cc(OC(=O)c2c(C)cc(O)cc2O)cc(O)c1C(=O)O
13%: max response [6, 21]
inactive: Potency [11] | activity change, negative = inhibition [6] 8.43% | Potency [12] | outcome [7]
23.1%: max response [6, 22]

COc1cc(C)c2c(c1C=O)Oc1c(c(C)c(O)c3c1C(O)OC3=O)OC2=O (configuration not stated)
inactive: Potency [11] | activity change, negative = inhibition [6] 4.32% | outcome [7]
active: Potency [12] 56.2 µM
11.3%: max response [6, 22]
5.41%: max response [6, 21]

COC(=O)N1CCC2(CCCN(c3cccc(-c4ccccc4)c3)C2)CC1
inactive: Potency [13] > 11.4 µM | activity change, negative = inhibition [1] 3.74% | activity, negative = inhibition [2] -6.31% | Potency [3] > 46 µM | Potency [4] | Potency [5] | outcome [7] | Potency [14] | Potency [15] | Potency [16] | Potency [17]

COc1ccc(C(=O)N2CCC3(CC2)CN(c2cccc(-c4ccccc4)c2)C3)cc1
inactive: Potency [13] > 11.4 µM | activity change, negative = inhibition [1] -18.9% | activity, negative = inhibition [2] -19.1% | Potency [3] > 46 µM | outcome [7] | Potency [14] | Potency [15] | Potency [16] | Potency [17]

O=c1c(-c2cc(F)cc(F)c2)nc2cncnc2n1Cc1ccccc1Cl
inactive: Potency [13] > 11.4 µM | activity change, negative = inhibition [1] 5.85% | activity change, negative = inhibition [8] -19.2% | activity, negative = inhibition [2] -6.37% | Potency [10] > 9.22 µM | Potency [3] > 46 µM | Potency [4] | Potency [5] | Potency [11] | Potency [18] | Potency [19] | Potency [20] | Potency [12] | outcome [7] | Potency [14] | Potency [15] | Potency [16] | Potency [17]
active: Potency [9] 5.01 µM

COc1ccc(CNc2cc(-c3ccccc3C)ncn2)c(OC)c1
inactive: Potency [13] > 11.4 µM | activity change, negative = inhibition [8] -16.6% | activity, negative = inhibition [2] -12.7% | Potency [10] > 46 µM | Potency [3] > 46 µM | Potency [4] | Potency [18] | Potency [20] | outcome [7] | Potency [14] | Potency [15] | Potency [16] | Potency [17]

O=C1C=C(O)c2ccccc2C1=O
-0.646%: max response [6, 21]
active: Potency [12] 50.1 µM
inactive: Potency [11] | activity change, negative = inhibition [6] -2.81% | outcome [7]
-2.25%: max response [6, 22]

Clc1cccc2c1CN(C1=NCCN1)C2
active: Potency [9] 0.398 µM
inactive: Potency [10] > 46 µM | Potency [3] > 46 µM | Potency [4] | Potency [5] | activity change, negative = inhibition [6] 3.4% | Potency [12] | outcome [7]
12.9%: max response [6, 21]
20.6%: max response [6, 22]

N[C@H](C(=O)O)c1ccc(O)c(C(=O)O)c1
22.5%: max response [6, 22]
inactive: Potency [9] | Potency [10] > 46 µM | Potency [4] | Potency [5] | activity change, negative = inhibition [6] 1.32% | outcome [7]
18.1%: max response [6, 21]

O=C(c1cccc(F)c1)N1CCC2(CCCN(c3cccc(-c4ccccc4)c3)C2)CC1
active: Potency [9] 15.8 µM
inactive: Potency [13] > 11.4 µM | activity change, negative = inhibition [1] 11.6% | activity change, negative = inhibition [8] -6.68% | activity, negative = inhibition [2] 7.29% | Potency [3] > 46 µM | Potency [4] | Potency [5] | Potency [11] | outcome [7] | Potency [14] | Potency [15] | Potency [16] | Potency [17]

CS(=O)(=O)c1ccc(Cn2c3c(c4cc(F)cc(F)c42)CCC[C@H]3CC(=O)O)cc1
14.3%: max response [6, 22]
inactive: Potency [9] | Potency [10] > 46 µM | Potency [3] > 46 µM | Potency [4] | Potency [11] | activity change, negative = inhibition [6] -2.09% | outcome [7]
15%: max response [6, 21]

Cn1cccc1C(=O)N1CCC2(CCCN(c3cccc(-c4ccccc4)c3)C2)CC1
inactive: Potency [13] > 11.4 µM | activity change, negative = inhibition [1] 7.29% | activity change, negative = inhibition [8] -13.3% | activity, negative = inhibition [2] 2.34% | Potency [3] > 46 µM | Potency [11] | outcome [7] | Potency [14] | Potency [15] | Potency [16] | Potency [17]
active: Potency [9] 15.8 µM

CN(C)Cc1ccccc1-c1ccc2ncnc(N3CCOCC3)c2c1
17.3%: max response [6, 22]
6.66%: max response [6, 21]
active: Potency [9] 15.8 µM
inactive: activity change, negative = inhibition [8] 2.99% | activity, negative = inhibition [2] 12.4% | Potency [10] > 46 µM | Potency [3] > 46 µM | Potency [4] | Potency [11] | activity change, negative = inhibition [6] 9.22% | Potency [12] | outcome [7]
